# About 19,000 (20%) of roughly 96,000 compounds were called active. A selection follows. A number with no mark means an inactive call.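 The calls were made as follows: active = blocking of liver enzyme CYP2C9 beyond about 50% at 5 µM (limit read from the data); inactive = the rest.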
# Biological target: Cytochrome P450 2C9 (Homo sapiens) (UniProt P11712)
# Assay: blockers of cytochrome P450 2C9 activity – biochemical, luminescence, ADME assay, primary screen (AID 777)
# Conditions: CYP2C9 Supersomes, luciferin-H conversion, at 5 µM, active compounds read high
# Cytochrome P450 2C9 (Homo sapiens), sequence (P11712 whole entry, looked up): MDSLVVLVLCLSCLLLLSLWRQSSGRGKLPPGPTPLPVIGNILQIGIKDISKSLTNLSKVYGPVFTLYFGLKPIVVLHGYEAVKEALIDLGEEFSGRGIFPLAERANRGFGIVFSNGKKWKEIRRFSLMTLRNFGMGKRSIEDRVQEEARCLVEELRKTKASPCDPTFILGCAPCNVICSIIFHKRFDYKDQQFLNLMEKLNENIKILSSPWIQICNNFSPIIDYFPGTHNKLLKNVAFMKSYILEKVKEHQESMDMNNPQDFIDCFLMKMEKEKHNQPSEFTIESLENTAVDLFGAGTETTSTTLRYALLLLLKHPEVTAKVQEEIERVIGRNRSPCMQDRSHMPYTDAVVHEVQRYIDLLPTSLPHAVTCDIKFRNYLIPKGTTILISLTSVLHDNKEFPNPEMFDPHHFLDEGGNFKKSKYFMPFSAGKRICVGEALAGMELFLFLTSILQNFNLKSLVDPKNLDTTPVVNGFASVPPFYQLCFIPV
row,Compound,inhibition
1,O=S(=O)(CCc1nc2ccccc2o1)c1ccc(Cl)cc1,-2.3%
2,CCCCN1C(=O)CC(N2CCOCC2)C1=O (stereo not drawn),1.5%
3,N#CC1=C(SCc2ccccc2)NC(=O)C(C#N)C12CCCC2 (stereo not drawn),46.5%
4,O=C(c1cccs1)N(C(=O)c1cccs1)c1ccccn1,21.5%
5,CCCCOc1ccc(NC(=O)CSCC(=O)OCC)cc1,0.4%
6,Cc1nn2c(c1-c1ccccc1)N=C(c1ccco1)CC2c1ccccc1 (stereo not drawn),63.5% (active)
7,CC1CC(C)CN(CC(=O)N2c3ccccc3CCc3ccccc32)C1 (stereo not drawn),-3.1%
8,CN(C)Cc1c(O)ccc2occ(C(O)c3ccccc3)c12 (stereo not drawn),-6.6%
9,N#CC1=C(N)OC2=C(C(=O)CCC2)C1C1CC=CCC1 (stereo not drawn),37.1%
10,COc1ccc(CCN(C(=O)COc2ccccc2)c2nc(-c3ccccc3)cs2)cc1OC,75.2% (active)
11,Cc1cccc(-n2c(N)c(C(=O)N3CCN(C)CC3)sc2=S)c1,19.9%
12,CC(=NCc1ccc2c(c1)OCO2)C1=C(O)c2ccccc2C1=O,28.1%
13,CCC(C)n1c(-c2cc(OC)c(OC)c(OC)c2)nc2nc3ccccc3nc21 (stereo not drawn),95.3% (active)
14,NC(=O)C1(N2CCCCC2)CCN(C2CC(=O)N(Cc3ccc(N4CCCC4=O)cc3)C2=O)CC1 (stereo not drawn),50.1% (active)
15,CSCCC(NC(=O)c1ccc(=O)n(C)n1)c1nc2ccccc2[nH]1 (stereo not drawn),10.3%
16,CC(=O)Nc1ccc(S(=O)(=O)N2CCSCC2)cc1,14%
17,Cc1cc(C(F)(F)F)nn1CC(=O)N1CCCC1,1%
18,Cn1nnc2cc(C(=O)NCCC3=CCCCC3)ccc21,-22.1%
19,CCOc1cc(/C=N/n2cnnc2)c(Br)cc1O,43.2%
20,Cc1ccc(NC(=S)NC(=O)c2ccc(-c3ccccc3)cc2)c(C)c1,19%
21,O=C(/C=C/c1cccs1)c1cc(Cl)ccc1OC(=O)N1CCOCC1,28.1%
22,Cc1c(Nc2nc3ccccc3nc2NS(=O)(=O)c2cccs2)c(=O)n(-c2ccccc2)n1C,47.6%
23,Cc1cccc2cc(CN(Cc3ccc4c(c3)OCO4)Cc3nnnn3C3CCCC3)c(=O)[nH]c12,38.4%
24,CCCc1cc(=O)[nH]c(SCc2ccc(C#N)cc2)n1,60.3% (active)
25,O=S(=O)(NCC1OCCc2ccccc21)c1ccccc1 (stereo not drawn),3%

row,Compound,inhibition
1,Cc1c(NC(=O)/C=C/C(=O)O)cccc1[N+](=O)[O-],-2.8%
2,Cc1cc(SCC(=O)c2ccccc2)nc(SCC(=O)c2ccccc2)n1,66.3% (active)
3,COC(=O)c1ccc(N(CC(=O)NC2CCCC2)C(=O)CNC(=O)c2ccco2)cc1,28.7%
4,Cc1cc2cc3c(cc2nc1SCC(=O)Nc1c(C)cccc1C)CCC3,61.6% (active)
5,COc1cc2[nH]c(=S)n(Cc3ccc(C)o3)c(=O)c2cc1OC,-0.8%
6,COc1cc(-c2nc(-c3ccncc3)no2)cc(OC)c1OC,76.6% (active)
7,CCN(CC)C(=O)CSc1nnc(CNc2ccc(F)cc2)n1Cc1ccco1,-8.3%
8,C=CCSc1nc2ccccc2[nH]1,-21%
9,CC1CCCN(Cc2nc3c(c(=O)n(C)c(=O)n3C)n2CC(=O)c2ccccc2)C1 (stereo not drawn),11.2%
10,CC(NC(=O)c1cc(-c2ccccc2)on1)c1ccccc1 (stereo not drawn),-23.7%
11,Clc1ccc(-n2nnnc2CN2CCCCC2)cc1Cl,12.4%
12,CSc1cccc(NC(=O)CSc2ccccc2)c1,73.2% (active)
13,CNC(=O)CSc1nnc(CCc2ccccc2)n1-c1ccccc1,-17.6%
14,CCOc1ccccc1NC(=O)C1CCN(S(=O)(=O)c2c(C)nn(C)c2C)CC1,-30.6%
15,CCOc1cc(C2C(C(=O)OC)=CN(C3CCCC3)C=C2C(=O)OC)cc(Br)c1O,-9.6%
16,COc1ccc(Br)cc1S(=O)(=O)N1CCN=C1C,-27.3%
17,CC(Sc1sc(=S)sc1SC(C)C(=O)O)C(=O)O (stereo not drawn),10.2%
18,O=C(Nc1ccon1)c1cccc(Cl)c1,17.5%
19,COc1cc2c(cc1OC)C(C(=O)NCc1ccco1)C1c3ccccc3CCN1C2=O (stereo not drawn),42%
20,CCCCCCOC(=O)NCC(O)c1ccccc1 (stereo not drawn),23.8%
21,CCOC(=O)C1CCCN(C(=O)c2sc3nc(C)nc(N4CCOCC4)c3c2C)C1 (stereo not drawn),23.1%
22,CCCc1nc2oc3c(OCC)ncnc3c2c2c1COC(C)(C)C2,-5.1%
23,CCOc1cc(NC(=O)c2ccco2)c(OCC)cc1NC(=O)COc1ccccc1,11.6%
24,N#Cc1c(NC(=O)CCCN2C(=O)c3ccccc3C2=O)oc(-c2ccccc2)c1-c1ccccc1,50.3% (active)
25,Cc1cccc(NC(=O)CSC(N)=O)c1C,7.1%

row,Compound,inhibition
1,COc1ccc(Cl)cc1C(=O)Nc1ccc(N(C)C(C)=O)cc1,-206%
2,CCn1c(SCC(=O)Nc2nccs2)nnc1-c1ccncc1,28%
3,CCCSc1nc2c(c(=O)[nH]c(=O)n2C)n1CCc1ccccc1,14.6%
4,O=C(Cn1nc(C(F)(F)F)c2c1CCC2)NCc1ccc(F)cc1,-216%
5,CCCCCCn1c(SCC(=O)c2ccccc2)nc2c1c(=O)[nH]c(=O)n2C,18.7%
6,CCOC(=O)c1[nH]cnc1C(=O)NC1CCCCC1,28.5%
7,Cc1cc(C)c2c(-n3cccc3)c(NC(=O)OCc3ccccc3)sc2n1,13.2%
8,CN(C)/C=C(\C#N)C(=O)c1cccnc1Oc1cccc(F)c1,12.2%
9,CCn1nc(C(=O)OCC(=O)N2c3ccccc3CC2C)c2ccccc2c1=O (stereo not drawn),80.7% (active)
10,CC(C)NC(=O)c1ccccc1S(=O)c1ccccc1C#N (stereo not drawn),-1.3%
11,COCCCNC(=O)CN1CCN(Cc2ccccc2Cl)C1=O,-16.9%
12,O=C(NCN1CCN(CCO)CC1)c1cnccn1,10.7%
13,CC1(C)C/C(=C(/C#N)C(N)=O)CCO1,-18.3%
14,Cc1ccc(C)c(NC(=O)C2CCCN2C(=O)OC(C)(C)C)c1 (stereo not drawn),-1.5%
15,Cc1cc(C(C)(C)C)oc1C(=O)N(CC(=O)NC1CCCC1)Cc1ccc(Cl)cc1,-11.5%
16,Cc1cccc(NC(=O)C2CCN(S(=O)(=O)c3cccc4cccnc34)CC2)c1,-180%
17,O=c1cc(CO)oc(CN2CCC(Cc3ccccc3)CC2)c1O,4.2%
18,Cc1cccc(C(=O)Nc2ccc(C(=O)/C=C/c3cccs3)cc2)c1,26.4%
19,CCOc1ccc(C2C(C(=O)O)c3ccccc3C(=O)N2CCN2CCOCC2)cc1 (stereo not drawn),-15.8%
20,COCCNC(=S)c1ccc(OC)cc1,-13.3%
21,COc1cccc(/C=N/NC(=O)c2cccc([N+](=O)[O-])c2)c1OS(=O)(=O)c1ccc(C)cc1,1.8%
22,CCOc1ccc2nc(N3CCCN(C(=O)Nc4ccccc4C)CC3)c(C#N)cc2c1,98.1% (active)
23,O=C(CSc1nnc(-c2ccccc2)o1)N1CCOCC1,-9.8%
24,Cc1nc(C)c2c(c1C(F)(F)F)-c1ccccc1C2(F)F,-9.6%
25,CCOCCCNC(=O)C(NC(=O)c1ccc(=O)[nH]c1)c1ccc(C)cc1 (stereo not drawn),16.2%

row,Compound,inhibition
1,O=C(CCl)NNc1cccc(Cl)n1,10.1%
2,CC(=O)Nc1nc(C)c(Cc2ccccc2)c(=O)[nH]1,-0.9%
3,O=C(CCOc1ccccc1)NCc1ccccc1,6.9%
4,COc1ccc(Cl)cc1S(=O)(=O)Nc1cccc(C(=O)O)c1,14.1%
5,CC(C)CCNC(=O)C(C)N(C(=O)Cn1nnc(-c2ccc(F)cc2)n1)C1CCCC1 (stereo not drawn),77.2% (active)
6,COc1ccc(-c2cc(C(=O)n3cnc4ccccc43)c3ccccc3n2)cc1,92.5% (active)
7,C=CCNc1nc(C)nc(OC)n1,-13.4%
8,COC(=O)C1=C(C)NC2=C(C(=O)c3ccccc32)C1c1ccc(-c2ccc(C(=O)O)cc2)o1 (stereo not drawn),97.3% (active)
9,CC(C)c1ccc(N2CCN(C(=O)c3ccccc3NC(=O)/C=C(\C(=O)O)c3ccccc3)CC2)cc1,18%
10,c1ccc(CCc2nc(-c3ccncc3)no2)cc1,93% (active)
11,CCn1c(=N)n(CC(=O)c2cccc(OC)c2)c2ccccc21,-13.2%
12,C=CCN(C(=O)Cn1ncc2c1-c1cc(C)ccc1OC2)c1ccccc1,38.4%
13,Fc1c(F)c(C(F)(F)F)c(F)c(F)c1N1CCN(c2ccc3nnc(C(F)(F)F)n3n2)CC1,5.9%
14,CCOC(=O)CN1C(=O)C(=O)c2cc(C)ccc21,8.3%
15,CN(C)c1ccc(NC(=S)N(CCc2ccccc2)C2CC(=O)N(c3c(Cl)cccc3Cl)C2=O)cc1 (stereo not drawn),17%
16,Cc1ccc(C2CC(=O)NC(SCC(=O)OCc3ccccc3)=C2C#N)o1 (stereo not drawn),97% (active)
17,COc1ccc(/C(O)=C2\C(=O)C(=O)N(Cc3ccco3)C2c2ccc(OC)cc2OC)cc1 (stereo not drawn),21.7%
18,COc1cc(OC)cc(-c2nc3nc(C)c(CCC(=O)NCc4ccco4)c(C)n3n2)c1,15.8%
19,CCOC(=O)N1CCC(Nc2c(NCCCN3CCN(CC)CC3)c(=O)c2=O)CC1,-19.9%
20,Cc1nc(SCC(=O)c2ccccc2)c([N+](=O)[O-])[nH]1,39.1%
21,CS(=O)(=O)N1CCN(C(=O)c2cc3ccccc3oc2=O)CC1,-3.6%
22,Cc1ccc2nc(-c3ccc(SCC(=O)Nc4cc(C)on4)nc3)[nH]c2c1,2.6%
23,Cc1cc(N2CCN(S(=O)(=O)c3ccc(C)c(C)c3)CC2)c2ccccc2n1,89.9% (active)
